Measurements from PubChem BioAssay.
Values joined by “and” are separate entries in the source; they are usually repeats but may differ in a detail not shown here. Identical values can stand only once. Active and inactive are the calls of the source. Unless noted, how the calls were made is not given here.

What was measured:
[1] = tested on: XIP peptide (Xip251-270) binding; assay: small-molecule binders of XIP peptide, primary screen, biochemical, small-molecule microarray, fluorescence 635/667 nm, 0.1 µg/mL protein (AID 1182); settings: fluorescent protein binding, 635 nm, higher = more signal, called active from +8 up or from −8 down
[2] = tested on: XIP peptide (Xip251-270); assay: small-molecule binders of XIP peptide, primary screen, biochemical, small-molecule microarray, fluorescence 635/667 nm, 0.5 µg/mL protein (AID 1183); settings: small-molecule microarray binding, fluorescence 635 nm; higher = more signal
[3] = Plasmodium falciparum growth inhibition, primary screen, strain 3D7, DAPI fluorescence, 100 nL (AID 1184);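 further: parasites grown inside human red blood cells in medium with human serum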; settings: P. falciparum 3D7 growth, 3 d, higher = more signal
[4] = target: Homeobox protein Hox-A13 (Mus musculus) (UniProt Q62424); assay: inhibitors of HoxA13-DNA binding, primary screen, biochemical, fluorescence polarization, labeled oligonucleotide (AID 1185); settings: 15 min, higher = more signal, called active from +8 up or from −8 down
[5] = inhibitors of hydroxyurea-induced Chk1 phosphorylation, primary screen, imaging, HeLa, phospho-Chk1 antibody, percent positive cells (AID 1186); settings: hydroxyurea-induced phospho-Chk1 immunofluorescence imaging, higher = more signal
[6] = inhibitors of hydroxyurea-induced Chk1 phosphorylation, primary screen, imaging, HeLa, phospho-Chk1 nuclear intensity (AID 1187); settings: hydroxyurea-induced phospho-Chk1 immunofluorescence imaging, higher = more signal

Homeobox protein Hox-A13 (Mus musculus), sequence (Q62424 whole entry, looked up): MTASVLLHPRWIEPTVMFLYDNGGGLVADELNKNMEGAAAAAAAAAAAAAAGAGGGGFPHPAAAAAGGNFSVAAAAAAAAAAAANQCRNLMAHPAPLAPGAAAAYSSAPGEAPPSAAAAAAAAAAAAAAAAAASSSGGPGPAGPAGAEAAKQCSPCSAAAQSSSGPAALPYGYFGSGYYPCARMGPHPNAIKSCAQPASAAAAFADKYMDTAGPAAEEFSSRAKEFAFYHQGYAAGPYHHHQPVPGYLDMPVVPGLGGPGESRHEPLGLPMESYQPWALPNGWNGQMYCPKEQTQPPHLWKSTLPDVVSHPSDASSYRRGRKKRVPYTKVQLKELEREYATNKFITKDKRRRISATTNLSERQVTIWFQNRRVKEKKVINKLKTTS

Row | SMILES | composite z-score [1] | composite z-score [2] | z-score [3] | z-score [4] | z-score [5] | z-score [6]
1 | C[N+](C)(C)CCCCNC(=O)[C@H]1C[C@H]2C(=O)N[C@@H](CCCC[N+](C)(C)C)C(=O)N2[C@H]1c1ccc(O)cc1 | 1.52 (inactive) and 1.25 (inactive) | 0.761 and 0.892 | 0.952 and -1.12 | -0.497 (inactive) and 1.22 (inactive) | 0.487 (inactive) and -0.868 (inactive) | 0.605 (inactive) and -0.687 (inactive)
2 | C=CCN(C(=O)C(c1cccs1)N(C(=O)/C=C\C(=O)O)c1ccc(CCO)cc1)C(C)(C)C (configuration not stated) | 0.356 (inactive) and 1.08 (inactive) | -0.998 and 0.187 | -0.21 and -0.719 | 0.0682 (inactive) and -0.369 (inactive) | 0.632 (inactive) and 1.03 (inactive) | 0.344 (inactive) and 0.743 (inactive)
3 | C=CCN(CCCCC)C(=O)C(c1cccs1)N(C(=O)/C=C\C(=O)O)c1ccc(CCO)cc1 (configuration not stated) | -0.141 (inactive) and 0.737 (inactive) | 0.861 and -0.198 | 0.653 and 0.454 | -0.227 (inactive) and 0.0535 (inactive) | 0.51 (inactive) and 0.163 (inactive) | 0.571 (inactive) and -0.0484 (inactive)
4 | CC(C)OC(=O)C=C1C[C@@H](c2cccc(C(F)(F)F)c2)O[C@@H](c2cccc(C(F)(F)F)c2)O1 | 0.081 (inactive) and 0.769 (inactive) | 0.78 and 0.781 | 0.15 and -0.473 | -2.72 (inactive) and -1.27 (inactive) | -0.394 (inactive) and -0.391 (inactive) | -0.854 (inactive) and -0.46 (inactive)
5 | CCCCCN1CC=CC23O[C@@H]4C=CCCOC(=O)C4[C@H]2C(=O)N(C(C)CO)[C@@H]3C1=O (some centres not stated) | 0.79 (inactive) and 0.201 (inactive) | 0.675 and 0.445 | -0.165 and -0.358 | -5.44 (inactive) and -4.65 (inactive) | -0.605 (inactive) and 0.667 (inactive) | 0.0018 (inactive) and 0.28 (inactive)
6 | C=CCN(Cc1ccccc1)C(=O)C(c1cccs1)N(C(=O)/C=C\C(=O)O)c1ccc(CCO)cc1 (configuration not stated) | -0.37 (inactive) and 0.164 (inactive) | -0.468 and 0.61 | -0.0763 and 0.331 | 0.603 (inactive) and 0.423 (inactive) | 0.141 (inactive) and 0.581 (inactive) | 0.404 (inactive) and 0.592 (inactive)
7 | COC(=O)[C@@]1(Cc2ccccc2)[C@H]2c3cc(C(=O)N(C)C)n(Cc4ccc(C)c(F)c4F)c3C[C@H]2CN1C(=O)c1ccccc1 | -0.103 (inactive) and -0.157 (inactive) | 0.639 and 0.462 | -1.74 and -1.65 | -4.22 (inactive) and -3.34 (inactive) | -0.387 (inactive) and 0.293 (inactive) | -0.653 (inactive) and 0.169 (inactive)
8 | C=CCN(C(=O)C(c1cccs1)N(C(=O)/C=C\C(=O)O)c1c(Cl)cccc1CO)c1ccc(OC)cc1 (configuration not stated) | 0.861 (inactive) and 0.113 (inactive) | -0.457 and -1.04 | 0.734 and 1.62 | 0.171 (inactive) and -1.67 (inactive) | -0.0464 (inactive) and 0.245 (inactive) | 0.0355 (inactive) and 0.636 (inactive)
9 | C=C[C@H](OC)[C@@H](O)c1ccc(OCCO)cc1 | 0.632 (inactive) and -0.235 (inactive) | -1.15 and -0.537 | 0.0026 and 0.809 | -0.791 (inactive) and -0.187 (inactive) | 0.228 (inactive) and 0.524 (inactive) | 0.0287 (inactive) and 0.865 (inactive)
10 | C=CC[C@@H](O)c1ccc(O)c2ccccc12 | 2.01 (inactive) and 0.431 (inactive) | 0.703 and 0.802 | -0.401 and 0.619 | -2.24 (inactive) | 0.024 (inactive) and 0.26 (inactive) | 0.515 (inactive) and 0.183 (inactive)
11 | C=CCN(C(=O)C(c1cccs1)N(CCOCCO)C(=O)/C=C\C(=O)O)c1ccc(OC)cc1 (configuration not stated) | -0.0498 (inactive) and -0.363 (inactive) | -0.371 and -1.72 | -0.305 and 0.0058 | 1.69 (inactive) and 0.807 (inactive) | -1.69 (inactive) and -0.75 (inactive) | -0.197 (inactive) and -0.573 (inactive)
12 | CCOC(=O)c1ccc(NC(=O)O[C@H]2[C@H](OC(=O)Nc3ccccc3)[C@@H](OC(=O)Nc3ccccc3)[C@@H](OC)O[C@@H]2CO)cc1 | 1.73 (inactive) and 0.466 (inactive) | 0.928 and 0.91 | -1.89 and -2.47 | -3.34 (inactive) and -4.61 (inactive) | 0.416 (inactive) and -0.71 (inactive) | 0.161 (inactive) and -0.827 (inactive)
13 | CC(C)[Si]1(C(C)C)OCc2cc(C3CC3)nc(CCc3ccccc3)c21 | 1.11 (inactive) and 0.0908 (inactive) | -0.663 and -0.481 | -0.541 and 0.653 | -0.448 (inactive) and 0.438 (inactive) | 0.0389 (inactive) and 0.993 (inactive) | 0.579 (inactive) and 0.548 (inactive)
14 | C=CCN(C(=O)C1N(c2ccc(CCO)cc2)C(=O)C2C(C(=O)O)C3C=CC21O3)c1ccc(OC)cc1 (configuration not stated) | 0.777 (inactive) and -0.925 (inactive) | 0.936 and -0.824 | -1.09 and -0.417 | -1.87 (inactive) and -0.733 (inactive) | -0.265 (inactive) and -0.271 (inactive) | -0.268 (inactive) and -0.384 (inactive)
15 | CC(CO)N1C(=O)[C@@H]2C3C(=O)OCCC=C[C@H]3OC23C=CCN(CCN2CCOCC2)C(=O)[C@@H]13 (some centres not stated) | -0.163 (inactive) and 0.286 (inactive) | -0.0259 and 0.321 | -0.195 and 0.513 | -6.39 (inactive) and -7.63 (inactive) | 0.079 (inactive) and 0.456 (inactive) | -0.204 (inactive) and 0.371 (inactive)
16 | C=CCN(C(=O)C1N(C(C)(C)CO)C(=O)C2C(C(=O)O)C3C=CC21O3)c1ccc(OC)cc1 (configuration not stated) | 0.382 (inactive) and -0.0838 (inactive) | -0.383 and -1.8 | -0.445 and 0.004 | -1.43 (inactive) and 0.701 (inactive) | 2.27 (inactive) and 0.407 (inactive) | 1.44 (inactive) and 0.526 (inactive)
17 | C[N+](C)(C)CCCCCCNC(=O)[C@@H]1C[C@@H]2C(=O)N[C@@H](CCCC[N+](C)(C)C)C(=O)N2[C@@H]1c1ccc(O)cc1 | 0.134 (inactive) and 0.316 (inactive) | 0.907 and 0.898 | 0.202 and -0.0272 | -0.929 (inactive) and -2.3 (inactive) | 0.556 (inactive) and 0.31 (inactive) | 0.424 (inactive) and 0.327 (inactive)
